SMILES strings stand for the structures. About 350 (25%) of roughly 1,400 compounds were called active. Inconclusive results (about 2%) are left out. These entries were drawn from the full list. Measured potencies and affinities stand elsewhere. A number with no mark means an inactive call. The rule behind the calls is not given here.

The nature of this assay: inhibitors of Clostridioides difficile proliferation – 4-point retest, confirmation (AID 1224921).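 Note: plate controls were DMSO wells for no effect and levofloxacin 16 µg/mL wells for full effect.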 Particulars: Clostridioides difficile clinical isolate growth, OD600, 24 h, hits give low values; at 30 µM unless noted.
On to `CO[C@@H]1CN(C)C(=O)c2ccc(NC(=O)C3CCC3)cc2OC[C@H](C)N(C(=O)CN(C)C)C[C@@H]1C`, for which the max activity is -13.6% [at 0.5 µM].

For `CO[C@H]1CN(C)C(=O)c2cc(NC(=O)C3CCOCC3)ccc2OC[C@@H](C)N(C(=O)c2ccccc2)C[C@H]1C`, the max activity was -10.4% [at 1.95 µM].

Regarding `CO[C@H]1CN(C)C(=O)c2cc(NC(=O)C3CCOCC3)ccc2OC[C@H](C)N(C(=O)c2ccccc2)C[C@H]1C`, the max activity is -6.51%.

For `CO[C@H]1CN(C)C(=O)c2ccc(NC(=O)C3CCC3)cc2OC[C@H](C)N(C(=O)CN(C)C)C[C@H]1C`, the max activity was -8.4%.

With `CO[C@@H]1CN(C)C(=O)c2cc(NC(=O)C3CCOCC3)ccc2OC[C@H](C)N(C(=O)c2ccccc2)C[C@H]1C`, the max activity is -8.41% [at 0.5 µM].

Take `CO[C@H]1CN(C)C(=O)c2cc(NC(=O)C3CC3)ccc2OC[C@H](C)N(C(=O)c2ccccn2)C[C@@H]1C`: the max activity was 5.91%.

In the case of `C[C@H]1CN([C@@H](C)CO)S(=O)(=O)c2ccc(C#CCC3CCCC3)cc2O[C@@H]1CN(C)C(=O)CC1CC1`, the max activity is 19.7% [at 8 µM].

Consider `CO[C@H]1CN(C)C(=O)c2ccc(NC(=O)c3nc4ccccc4s3)cc2OC[C@H](C)N(Cc2cccnc2)C[C@H]1C`, for which the max activity was 37.7%.

As for `CO[C@@H]1CN(C)C(=O)c2cc(NC(=O)Nc3ccccc3Cl)ccc2OC[C@@H](C)N(S(C)(=O)=O)C[C@H]1C`, the max activity is -12.2% [at 0.5 µM].

As for `O=C(CN1CCOCC1)N[C@@H]1CC[C@@H](CCNS(=O)(=O)c2ccccc2F)O[C@@H]1CO`, the max activity was -8.89% [at 0.5 µM].

Take `C[C@@H]1CN([C@@H](C)CO)C(=O)c2ccccc2-c2ccccc2CO[C@H]1CN(C)S(=O)(=O)c1ccc(Cl)cc1`: the max activity is 33.2% [at 35 µM].

For `C[C@H](CO)N1C[C@H](C)[C@H](CN(C)S(=O)(=O)c2ccccc2)Oc2ccc(NC(=O)Nc3cccc4ccccc34)cc2C1=O`, the max activity was -17.7% [at 8 µM].

In the case of `C[C@H](CO)N1C[C@H](C)[C@H](CN(C)C(=O)NC2CCCCC2)Oc2c(NC(=O)Nc3ccc(C(F)(F)F)cc3)cccc2C1=O`, the max activity was 35.7% [at 1.95 µM].

On to `C[C@@H]1CN([C@H](C)CO)C(=O)c2cccc(NC(=O)Nc3ccc(C(F)(F)F)cc3)c2O[C@H]1CN(C)Cc1ccc2c(c1)OCO2`, for which the max activity was 43.4% [at 8 µM].

`C[C@H](CO)N1C[C@H](C)[C@@H](CN(C)Cc2ccc3c(c2)OCO3)Oc2c(NC(=O)Nc3ccc(C(F)(F)F)cc3)cccc2C1=O`: the max activity is 43.3%.

As for `C[C@@H]1CN([C@@H](C)CO)C(=O)c2cccc(NC(=O)Nc3ccc(F)cc3)c2O[C@H]1CN(C)CC1CCCCC1`, the max activity was 13.5% [at 8 µM].

For `CCCC(=O)Nc1ccc2c(c1)OC[C@H](C)N(CCc1ccccc1)C[C@@H](C)[C@@H](OC)CN(C)C2=O`, the max activity was -11.5% [at 0.5 µM].

As to `C[C@@H]1CN([C@@H](C)CO)C(=O)Cc2cc(N(C)C)ccc2O[C@H]1CN(C)Cc1ccc(-c2ccccc2)cc1`, the max activity is 20.5% [at 8 µM].

As to `C#CCNC(=O)C1=C[C@H](c2cn(C(C)=O)c3ccccc23)C[C@H](OCc2ccc(CO)cc2)O1`, the max activity was -9.52% [at 0.5 µM].

Turning to `O=C(N[C@H]1C=C[C@@H](CC(=O)N2CCOCC2)O[C@@H]1CO)c1cccc(F)c1`, the max activity was -5.96%.

With `C[C@@H]1CCCCO[C@H](CN(C)CC2CC2)[C@H](C)CN([C@@H](C)CO)C(=O)c2cc(NC(=O)Nc3cccc4ccccc34)ccc2O1`, the max activity is 13.7%.

With `CCc1cnc(N2[C@H](CO)[C@H](c3ccc(C#CC(C)C)cc3)[C@@H]2C#N)s1`, the max activity was 17% [at 1.95 µM].

Regarding `CC(C)CC#Cc1ccc2c(c1)O[C@H](CN(C)Cc1cccnc1)[C@@H](C)CN([C@H](C)CO)S2(=O)=O`, the max activity is 42.9%.

In the case of `CC(C)Cc1ccc(CN2CC[C@@H](NC(=O)c3ccccc3)C2)cc1`, the max activity is 20.1% [at 8 µM].

On to `C[C@H](CO)N1C[C@H](C)[C@@H](CN(C)C(=O)Nc2ccc(C(F)(F)F)cc2)Oc2c(NC(=O)c3ccc(-c4nccs4)cc3)cccc2C1=O`, for which the max activity is 7.84%.

Take `O=S(=O)(NCC[C@H]1CC[C@H](NS(=O)(=O)c2ccccc2Cl)[C@H](CO)O1)c1ccc(Cl)cc1`: the max activity is 10% [at 7.5 µM].

`CC(C)NC(=O)NCC[C@H]1CC[C@@H](NS(=O)(=O)c2ccc(Oc3ccccc3)cc2)[C@H](CO)O1`: the max activity is 9.67%.

On to `O=C(NCC[C@@H]1CC[C@H](NC(=O)Nc2cc(F)ccc2F)[C@H](CO)O1)Nc1ccc(Cl)cc1`, for which the max activity is -10.4% [at 0.5 µM].

On to `CC(C)NC(=O)NCC[C@H]1CC[C@@H](NS(=O)(=O)c2ccc(Oc3ccccc3)cc2)[C@@H](CO)O1`, for which the max activity was 13.9% [at 35 µM].

With `O=C(C[C@@H]1CC[C@H](NC(=O)Nc2cc(F)ccc2F)[C@H](CO)O1)NCc1ccc2c(c1)OCO2`, the max activity is 4.18% [at 8 µM].

In the case of `Cc1ccc(S(=O)(=O)N[C@H]2CC[C@H](CCNS(=O)(=O)Cc3ccccc3)O[C@H]2CO)cc1`, the max activity is -13.6% [at 7.5 µM].

As for `CC(C)CC#Cc1ccc2c(c1)O[C@@H](CN(C)C(=O)c1ccccc1)[C@@H](C)CN([C@@H](C)CO)S2(=O)=O`, the max activity is 35.1%.

Regarding `CC(=O)N(C)C[C@H]1Oc2ncc(-c3ccc(C#N)cc3)cc2C(=O)N([C@H](C)CO)C[C@H]1C`, the max activity was -10.1% [at 1.95 µM].

As for `CO[C@H]1CN(C)C(=O)c2cc(NS(=O)(=O)c3cccc(F)c3)ccc2OC[C@H](C)N(Cc2cc(F)ccc2F)C[C@H]1C`, the max activity is 7.97%.

Take `CCC(=O)Nc1ccc2c(c1)C(=O)N(C)C[C@@H](OC)[C@@H](C)CN(C(=O)CN1CCOCC1)[C@H](C)CO2`: the max activity was 18.1%.

With `CCCN1C[C@H](C)[C@H](OC)CN(C)C(=O)c2cc(NC(=O)c3cccc(OC)c3)ccc2OC[C@@H]1C`, the max activity was -8.29% [at 0.5 µM].
